PubChem BioAssay AID1307 (SRMLSC, 2008)
Fewer than 10 of roughly 1,200 compounds were called active.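 Rule for the calls: active = inhibition reaching a set limit at one or more tested concentrations; inactive = inhibition under that limit at every dose.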 Only a sample is shown. Entries with a potency or affinity are not part of this list.

experiment: RAM pathway signaling blockade in S. cerevisiae – dose response (AID 1307);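 note: 0% = DMSO vehicle wells and 100% = 10 µM 1-NA-PP1 control; higher inhibition means more yeast growth since RAM block rescues cells from 5-FOA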; conditions: S. cerevisiae RAM network URA3 reporter, 5-FOA growth OD615, stronger effect = higher value, yeast express analog-sensitive mutant Cbk1 kinase; at 100 µM unless noted

Max inhibition, inactive:
Cc1[nH]c2ccccc2c1/C=C/c1nc2ccccc2c(=O)n1-c1ccc([N+](=O)[O-])cc1 6.44%
N#Cc1nc(COc2ccccc2)oc1N1CCN(c2cccc(Cl)c2)CC1 3.36% [at 50 µM]
O=C(COC(=O)c1ccc(-c2ccccc2)cc1)Nc1ccccc1-c1ccccc1 4.8% [at 50 µM]
CC(C)(C)OC(=O)NCCCCCNC(=O)c1[nH]cnc1C(=O)N[C@@H](Cc1ccccc1)C(=O)OCc1ccccc1 6.61%
CCOc1ccc(NS(=O)(=O)c2ccc(NC(=S)NC(=O)CC(C)C)cc2)cc1 3.65% [at 0.196 µM]
COc1cc(CC(NC(C)=O)C(=O)NC2CCN(c3c(Cc4ccccc4)c(C)nc4ncnn34)CC2)cc(OC)c1 (stereo not given) 3.02% [at 25 µM]
O=C(/C=C/c1ccccc1)N1CCN(c2cccc(Cl)n2)CC1 6.02%
CCOC(=O)c1c(C)[nH]c(C(=O)C(C)Sc2ccc(Cl)cc2)c1C (stereo not given) 2.41% [at 12.5 µM]
O=C(CSCc1ccc(Cl)cc1)Nc1cccc(C(=O)Nc2ccccc2C(=O)O)c1 1.32% [at 0.196 µM]
CCOc1ccc(NC(=O)CSc2nnc(-c3ccccc3Cl)n2Cc2ccco2)cc1 1.32% [at 0.782 µM]
C=CCN1C(=O)C(Cc2ccc(C)cc2)S/C1=N/N=C/c1ccco1 (stereo not given) 6.91%
CC(=O)c1cc(C(=O)c2ccccc2)sc1Nc1ccccc1 6.93%
CCOC(=O)c1c(-c2cccc([N+](=O)[O-])c2)csc1NC(=O)CCCOc1ccccc1OC 2.67% [at 50 µM]
COc1ccc(CN(CCC(c2ccccc2)c2ccco2)C(=O)c2ccco2)cc1 (stereo not given) 4.81% [at 6.25 µM]
COc1ccccc1NC(=O)C(Sc1ccccc1)c1ccccc1 (stereo not given) 2.18% [at 50 µM]
CCOC(=O)/C(=C/c1ccc(N2CCC(c3ccccc3)=N2)cc1)C(C)=O 3.75%
O=C(COC(=O)C1(c2ccccc2F)CCCC1)Nc1ncc(C(F)(F)F)cc1Cl 2.79% [at 0.196 µM]
CCOC(=O)c1cnc(SC)nc1Oc1cccc(NC(=O)c2ccc(C)cc2)c1 5.83% [at 50 µM]
CCCC(CCC)=NNc1ccc(S(=O)(=O)Nc2ccccc2OC)cc1[N+](=O)[O-] 3.78% [at 0.391 µM]
Cc1cccc(COCC(Cc2ccccc2)N2CCN(C(=O)c3ccc(C(F)(F)F)cc3)CCC2=O)c1 (stereo not given) 3.28% [at 0.782 µM]
